Data from the supplement of paper PMC10981050.
“And” between values parts separate entries of the source, which are not always exact repeats. Equal values may be shown once. Where a name gives a salt, the structure may show the parent alone.

How the values were obtained:
Experiment in all cases: cell viability relative to vehicle control; higher = less cytotoxic
Details in all cases: 10 µM
[1] = tested on: K562
In short: (§1)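 After removal of identity-inconsistent compounds, the Selleck bioactive, kinase and epigenetic probe libraries were screened on CRISPR-edited mutant clones and isogenic wild-type clones of four leukaemia lines. Plates were 384-well, each well holding 2000 cells in 50 µL medium and receiving a single 10 µM acoustically dispensed dose. CellTiter-Glo luminescence was read 48 h later, after the supernatant was taken off. Genedata Screener was used to express viability as percent of the on-plate vehicle control.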

[2] = tested on: MARIMO
In short: as §1

[3] = tested on: MOLM14
In short: as §1

[4] = tested on: OCI-AML2
In short: as §1

SMILES	cell viability ([1]; SRSF2 genotype: SRSF2 P95H/wt)	cell viability ([1]; SRSF2 genotype: SRSF2 wt/wt)	cell viability ([2]; SRSF2 genotype: SRSF2 P95H/wt)	cell viability ([2]; SRSF2 genotype: SRSF2 wt/wt)	cell viability ([3]; SRSF2 genotype: SRSF2 P95H/wt)	cell viability ([3]; SRSF2 genotype: SRSF2 wt/wt)	cell viability ([4]; SRSF2 genotype: P95H/wt)	cell viability ([4]; SRSF2 genotype: wt/wt)
COc1cc(N2CCN(C)CC2)ccc1Nc1nccc(-c2cn(C)c3cnccc23)n1	63.7% and 63.4%	79.2%	41%	39.1%	3.24%	1.65%	6.46%	11.4%
OC[C@H]1O[C@@](CO)(O[C@H]2O[C@H](CO)[C@@H](O)[C@H](O)[C@H]2O)[C@@H](O[C@H]2O[C@H](CO)[C@@H](O)[C@H](O)[C@H]2O)[C@@H]1O [D-(+)-Melezitose]	100%	97.6%	105%	115%	98.5%	107%	95.1%	95.5%
Clc1ccc(C(Cn2ccnc2)OCc2c(Cl)cccc2Cl)c(Cl)c1 (stereo unspecified) [Isoconazole nitrate (Travogen)]	73.3% and 76.4%	68.3%	70.2%	73.2%	77.6%	79.6%	75.9%	69.7%
CCCCCCCCCCCCCCCC(=O)O [Palmitic acid]	99.6% and 104%	98.5%	96.4%	114%	100%	103%	95.6%	114%
CC(C)c1cc(C(=O)N2Cc3ccc(CN4CCN(C)CC4)cc3C2)c(O)cc1O	21.1% and 29.8%	24%	28%	26.9%	3.31%	4.31%	18.1%	22.8%
C[C@@H]1O[C@@H](OC[C@H]2O[C@@H](Oc3c(-c4ccc(O)c(O)c4)oc4cc(O)cc(O)c4c3=O)[C@H](O)[C@@H](O)[C@@H]2O)[C@H](O)[C@H](O)[C@H]1O [Rutin (Rutoside)]	106% and 105%	109%	108%	106%	105%	103%	105%	115%
COC(=O)CCSCc1ccc(-c2onc(C)c2NC(=O)OC(C)c2ccccc2Cl)cc1 (stereo unspecified)	94.7% and 94%	94.3%	87.3%	97.7%	90%	94.7%	82.3%	100%
C[C@@H]([C@H](C)O)[C@H](N)C(=O)O [(4S)-4-Hydroxy-L-isoleucine]	105% and 96.3%	102%	100%	102%	111%	102%	108%	104%
CC(S)C(=O)NCC(=O)O (stereo unspecified) [Tiopronin (Thiola)]	111% and 110%	104%	105%	105%	100%	105%	100%	112%
C=CC(=O)Nc1cc(Nc2nccc(-c3c[nH]c4ccccc34)n2)c(OC)cc1N(C)CCN(C)C	12.6% and 20.8%	24%	6.47%	9.15%	0.38%	0.41%	0.35%	0.67%
O=C(NNc1nc2cc(F)ccc2n2cccc12)c1cnccn1	24.8% and 29.5%	12.5%	12.6%	15.3%	4.38%	1.25%	12.4%	10.5%
O=C1CCCC(=O)C1C(=O)c1ccc(C(F)(F)F)cc1[N+](=O)[O-] [Nitisinone]	105%	108%	103%	109%	104%	108%	110%	111%
C[C@@H](N)c1ccc(C(=O)Nc2ccnc3[nH]ccc23)cc1	90.4% and 107%	105%	65.8%	78%	31.2%	41.1%	19.1%	32.1%
Nc1cc[nH]c(=O)n1 [Cytosine]	102% and 93.8%	99.5%	102%	110%	107%	104%	102%	107%
COCCc1ccc(OCC(O)CNC(C)C)cc1 (stereo unspecified) [Metroprolol succinate]	103% and 108%	105%	100%	110%	99.5%	107%	113%	108%
CCOc1ccc(NC(C)=O)cc1 [Phenacetin]	98.6% and 97.2%	91.5%	89.6%	92.5%	98.4%	95.8%	88.3%	93.4%
C[C@](N)(Cc1ccc(O)c(O)c1)C(=O)O [Methyldopa (Aldomet)]	90.6% and 100%	100%	97.2%	104%	98.3%	101%	98.4%	96.6%
CCOC(=O)O[C@]1(C(=O)OCCl)CC[C@H]2[C@@H]3CCC4=CC(=O)C=C[C@]4(C)[C@H]3[C@@H](O)C[C@@]21C [Loteprednol etabonate]	93.6% and 104%	98%	92.1%	98.5%	96.3%	97.2%	111%	114%
COC(=O)C1=C(C)NC(C)=C(C(=O)OCCN2CCN(C(c3ccccc3)c3ccccc3)CC2)C1c1cccc([N+](=O)[O-])c1 (stereo unspecified) [Manidipine (Manyper)]	75.7% and 63.9%	53.3%	60.2%	58.5%	73.9%	64.2%	29.8%	41%
CC(=O)Oc1ccccc1C(=O)O [Aspirin (Acetylsalicylic acid)]	102% and 101%	94%	96.4%	95.9%	95.7%	102%	100%	96.7%
CCCN[C@H]1CCc2nc(N)sc2C1 [Pramipexole dihydrochloride monohydrate]	102% and 83.9%	83%	78.1%	85.2%	66.5%	74.9%	88.2%	78.2%

SMILES	cell viability ([1]; SRSF2 genotype: SRSF2 P95H/wt)	cell viability ([1]; SRSF2 genotype: SRSF2 wt/wt)	cell viability ([2]; SRSF2 genotype: SRSF2 P95H/wt)	cell viability ([2]; SRSF2 genotype: SRSF2 wt/wt)	cell viability ([3]; SRSF2 genotype: SRSF2 P95H/wt)	cell viability ([3]; SRSF2 genotype: SRSF2 wt/wt)	cell viability ([4]; SRSF2 genotype: P95H/wt)	cell viability ([4]; SRSF2 genotype: wt/wt)
C[C@@H](O)[C@H]1C(=O)N2C(C(=O)O)=C(S[C@@H]3CN[C@H](C(=O)N(C)C)C3)[C@H](C)[C@H]12 [Meropenem]	103% and 109%	106%	94.7%	96.9%	103%	101%	111%	101%
Cc1cccc(-c2nn3c(c2-c2ccnc4ccc(C(N)=O)cc24)CCC3)n1	102% and 98%	99.2%	104%	103%	99.7%	96.1%	108%	108%
Cc1nc(C)c(C)nc1C [Tetramethylpyrazine]	111% and 112%	118%	107%	111%	108%	107%	112%	116%
N[C@@H](Cc1cc(I)c(Oc2cc(I)c(O)c(I)c2)c(I)c1)C(=O)O [Levothyroxine sodium]	89.6% and 92.8%	106%	102%	104%	92.9%	101%	100%	94.3%
Nc1ncn([C@@H]2O[C@H](CO)[C@@H](O)[C@H]2O)c(=O)n1 [Azacitidine (Vidaza)]	47.4% and 45.7%	52.2%	45.5%	52.8%	45.7%	40.3%	35.8%	34.3%
COc1cc(C[C@H](C)[C@H](C)Cc2ccc3c(c2)OCO3)ccc1O [Anwuligan]	88.8% and 87%	87.9%	87%	94.9%	88.3%	83.1%	76.8%	83.5%
CN1[C@@H]2CC[C@H]1C[C@@H](OC(=O)c1c[nH]c3ccccc13)C2 [Tropisetron]	92.1% and 89.1%	97.1%	87.4%	89%	105%	104%	91.8%	98.3%
CC(C)N1CCN(Cc2cnc(-c3cc(-c4cccc5[nH]ccc45)cc4[nH]ncc34)o2)CC1	39.8% and 29.8%	36.8%	53.7%	52.9%	68.2%	61.6%	30.8%	39.8%
O=C1c2cccc(O)c2C(=O)c2c(O)cc(CO)cc21 [Aloe-emodin]	92.1% and 94.9%	83.3%	95.1%	94.8%	92.4%	95.5%	82.5%	76.4%
C[C@@H]1O[C@@H](OC[C@H]2O[C@@H](Oc3cc(O)c4c(c3)O[C@H](c3ccc(O)cc3)CC4=O)[C@H](O)[C@@H](O)[C@@H]2O)[C@H](O)[C@H](O)[C@H]1O [Narirutin]	96.8% and 92.1%	92.3%	98.2%	97.5%	98.9%	96.8%	101%	99.4%
CN1CCN(c2ccc(OC(F)(F)F)c(Nc3ncc4c(n3)-c3c(c(C(N)=O)nn3CCO)CC4)c2)CC1	29.2% and 49.6%	46%	24.7%	22.9%	17.5%	4.9%	14.6%	18.8%
O=c1cc(-c2ccc(OC3OC(CO)C(O)C(O)C3O)cc2)oc2c(C3OC(CO)C(O)C(O)C3O)c(O)cc(O)c12 (stereo unspecified) [4'-O-Glucosylvitexin]	97% and 102%	101%	97.3%	91.7%	99.6%	99%	97.4%	96.8%
COc1ccccc1N1CCN(CCN2C(=O)CC3(CCCC3)CC2=O)CC1 [BMY 7378 Dihydrochloride]	98.9% and 100%	91.1%	95.3%	106%	99.9%	95.2%	89.4%	105%
Cc1cc(C(=O)Nc2nc3cccc(Cl)c3n2[C@@H]2CCCCN(C(=O)/C=C/CN(C)C)C2)ccn1 [Nazartinib (EGF816, NVS-816)]	74.5% and 75.6%	69.3%	27.6%	35.6%	53%	48.9%	44.4%	56.7%
Nc1ncnc2c1C(=O)N(c1ccc([C@H]3CC[C@H](CC(=O)O)CC3)cc1)CCO2	107% and 104%	110%	105%	107%	105%	105%	108%	123%
C/C(O)=C(\C#N)C(=O)Nc1ccc(C(F)(F)F)cc1 [Teriflunomide]	93.8% and 104%	91.6%	94.3%	98.5%	88.2%	93.9%	79.9%	87.1%
COc1ccc(Cl)cc1C(=O)NCCc1ccc(S(=O)(=O)NC(=O)NC2CCCCC2)cc1 [Glyburide (Glibenclamide)]	107% and 98.6%	110%	106%	120%	108%	103%	98.8%	104%
CCN(CC)CC(=O)Nc1c(C)cccc1C [Lidocaine (Alphacaine)]	113% and 102%	111%	106%	108%	103%	105%	101%	106%
CC=C(C)C(=O)O [Tiglic acid]	102% and 106%	109%	101%	103%	102%	109%	110%	98%
O=c1cc(-c2ccc(O)cc2)oc2cc(O)cc(O)c12 [Apigenin]	102% and 96.4%	96%	85.9%	99.8%	55.4%	57.5%	67.9%	63.6%
CC(/C=C/C=C(\C)C(=O)O[C@@H]1O[C@H](CO)[C@@H](O)[C@H](O)[C@H]1O)=C\C=C\C=C(C)\C=C\C=C(/C)C(=O)O[C@@H]1O[C@H](CO[C@@H]2O[C@H](CO)[C@@H](O)[C@H](O)[C@H]2O)[C@@H](O)[C@H](O)[C@H]1O [Crocin II]	109% and 106%	99.8%	104%	110%	87.5%	104%	97.4%	106%
